Measured values: PubChem BioAssay

What follows are molecules tested against Voltage-gated potassium channel subunit beta-2 (Rattus norvegicus) (UniProt P62483) (assay: enhancers of rat Kvbeta2 NADPH turnover – biochemical, NADPH fluorescence, primary screen (AID 623;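 also: fluorescence intensity change per second fitted from 20 to 320 s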)). Conditions: Recombinant KvBeta, NADPH fluorescence decrease slope, 10 min; at 10 µM; active compounds read low;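 active = NADPH fluorescence slope more negative than the mean of all samples by about 3 SD, 99.7% confidence; inactive = the rest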.
Voltage-gated potassium channel subunit beta-2 (Rattus norvegicus), sequence (P62483 whole entry, looked up): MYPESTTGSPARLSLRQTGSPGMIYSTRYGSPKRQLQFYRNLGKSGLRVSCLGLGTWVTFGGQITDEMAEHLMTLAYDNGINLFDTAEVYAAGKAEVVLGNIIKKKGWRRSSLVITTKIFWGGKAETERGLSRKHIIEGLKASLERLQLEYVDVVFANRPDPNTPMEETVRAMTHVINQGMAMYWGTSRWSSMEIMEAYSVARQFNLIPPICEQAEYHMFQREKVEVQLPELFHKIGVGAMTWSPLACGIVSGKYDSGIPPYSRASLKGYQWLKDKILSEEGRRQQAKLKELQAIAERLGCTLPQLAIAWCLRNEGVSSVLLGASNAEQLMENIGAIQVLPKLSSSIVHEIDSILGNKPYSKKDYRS

NADPH fluorescence slope, inactive:
O=C(Cc1ccc(S(=O)(=O)N2CCCC2)s1)Nc1nc2c(s1)CCCC2 -5.6e-05, Cn1nnnc1SCC(=O)NCc1ccco1 0.000107, COc1cc(Cn2c(C(=O)O)cc3sccc32)cc(OC)c1OC -0.000122, CCOCCCNC(=O)CCNS(=O)(=O)c1ccc(C)cc1 -3.1e-05, COc1ccc2c(c1)CCc1c(C(=O)N3CCCc4ccccc43)noc1-2 -0.000351, COc1ccc(OC)c(NC(=O)C2CCN(c3cc(-c4ccccc4)nc4ncnn34)CC2)c1 1.4e-05, CC(C)C12CN3CC(C(C)C)(CN(C1)C3c1ccc3c(c1)OCO3)C2=O (stereo not given) -1e-05, C/C(CC(O)(/C=N/O)c1ccccc1)=N\O (stereo not given) -5.8e-05, CCCCc1oc2ccccc2c1C(=O)c1cc(I)c(OCCN(CC)CC)c(I)c1 -4.3e-05, Cn1cc(C(=O)NC2CCCCCCC2)c(=O)c2cc(S(=O)(=O)N3CCCC3)ccc21 -4.1e-05, Cc1ccc(C2C(C#N)=C(N)Oc3cc4c(cc32)OCO4)cc1 (stereo not given) -3.6e-05, CN(C)S(=O)(=O)c1ccc(C(=O)N2CCC(c3nc4ccccc4o3)CC2)cc1 -9.6e-05, O=C(CN1CCC(n2nnc3cc(F)ccc32)CC1)Nc1ccc2c(c1)CCC2 -1.5e-05, CCOC(=O)CSc1nnc(CNC(=O)c2cccs2)n1-c1cc(OC)ccc1OC -2.7e-05, Cc1cnc(C(=O)NCCc2ccc(S(=O)(=O)NC(=O)NC3CCCCC3)cc2)cn1 8e-06
